# Hit rate of the full screen: of about 370,000 compounds, about 520 (0.14%) were called active. This is one part of a sample in which actives are shown more often than they occur. Unmarked numbers belong to inactive results. Rule as the data show it: active = activation above about 40%; inactive = the rest.
# Molecular target: Atrial natriuretic peptide receptor 1 (Homo sapiens) (UniProt P16066)
# Test: GC-A stimulated cGMP production enhancers – HEK293 GC-A cells, cGMP TR-FRET, EC30 ANP, primary screen (AID 1671463)
# Settings: at 10 µM, hits give high values; 0% at EC30 ANP, 100% saturating ANP unless noted
# Chain of Atrial natriuretic peptide receptor 1 (Homo sapiens) (P16066 whole entry, looked up): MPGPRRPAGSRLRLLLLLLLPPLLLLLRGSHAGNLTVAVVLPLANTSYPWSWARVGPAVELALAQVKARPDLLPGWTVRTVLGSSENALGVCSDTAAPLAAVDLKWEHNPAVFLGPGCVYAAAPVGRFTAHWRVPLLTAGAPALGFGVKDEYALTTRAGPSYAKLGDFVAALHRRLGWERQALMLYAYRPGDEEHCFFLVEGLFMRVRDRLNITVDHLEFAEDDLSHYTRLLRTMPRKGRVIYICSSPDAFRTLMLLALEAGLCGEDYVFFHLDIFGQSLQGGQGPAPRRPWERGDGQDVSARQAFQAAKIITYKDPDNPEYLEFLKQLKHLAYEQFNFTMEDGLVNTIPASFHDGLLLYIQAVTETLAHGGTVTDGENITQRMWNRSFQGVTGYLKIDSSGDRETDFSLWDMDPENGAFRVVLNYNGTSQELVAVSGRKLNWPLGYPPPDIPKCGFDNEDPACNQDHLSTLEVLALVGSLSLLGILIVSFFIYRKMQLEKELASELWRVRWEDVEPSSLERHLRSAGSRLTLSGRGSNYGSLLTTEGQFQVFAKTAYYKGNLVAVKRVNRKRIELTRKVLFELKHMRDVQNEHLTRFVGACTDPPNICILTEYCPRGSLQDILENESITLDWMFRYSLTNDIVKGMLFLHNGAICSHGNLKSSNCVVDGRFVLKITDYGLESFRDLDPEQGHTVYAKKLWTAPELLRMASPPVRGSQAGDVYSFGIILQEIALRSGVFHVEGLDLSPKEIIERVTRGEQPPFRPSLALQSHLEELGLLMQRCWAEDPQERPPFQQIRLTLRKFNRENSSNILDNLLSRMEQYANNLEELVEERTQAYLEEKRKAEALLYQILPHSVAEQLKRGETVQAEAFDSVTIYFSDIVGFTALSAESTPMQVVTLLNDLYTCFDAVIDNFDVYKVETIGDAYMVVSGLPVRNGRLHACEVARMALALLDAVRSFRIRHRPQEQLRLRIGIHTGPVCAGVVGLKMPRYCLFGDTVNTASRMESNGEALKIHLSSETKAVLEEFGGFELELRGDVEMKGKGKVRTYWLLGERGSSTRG
row,Compound,activation
1,COC(=O)C1=C(c2cc3ccccc3o2)C[C@@H]2CC[C@H]1N2C(=O)NC1CCCCC1,-7.28%
2,COP(=O)(Sc1ccccc1)C(Cc1ccccc1)NC(=O)OCc1ccccc1 (stereo not given),-3.05%
3,Cc1ccccc1CCC[C@@H](CC1CCCCC1)CN(C)C(=O)Oc1ccccc1,2.21%
4,CCOC(=O)CC1=C(C(=O)OCC)C2(C(=O)N1)C(C(=O)OC)=C(N)Oc1ccccc12 (stereo not given),-13.7% [setting not given]
5,Nc1ccc([N+](=O)[O-])cc1,1.78%
6,COc1ccc2c(c1)[C@@]13CCCCC1[C@@H](C2)NCC3 (stereo not given in full),2.3% [setting not given]
7,Cc1cc(N2CCNC[C@@H]2C)ccc1N1CC[C@H](O)C1,-0.67%
8,Cc1cccc(N2C(=O)NC(=O)/C(=C\c3cnn(-c4ccccc4)c3)C2=O)c1,54.5% [setting not given] (active)
9,CO[C@H]([C@H](C)/C=C/N(C)C=O)[C@@H](C)C(=O)CC[C@H](C)[C@H](O)[C@H](C)[C@H]1OC(=O)/C=C/C(C)=C/[C@H](O)[C@H](OC)C[C@@H]2C=CC[C@@H](C[C@H](OC)[C@@]3(CO3)[C@@H](OC)C[C@@H](OC)[C@@H]1C)O2,-33.1%
10,O=C1NC(=O)N(Cc2ccco2)C(=O)/C1=C\c1ccc(-c2ccc(F)cc2)o1,48.8% [setting not given] (active)

# — PubChem BioAssay AID1671463 (Sanford-Burnham Center for Chemical Genomics, 2021)
